Results on one sequence are retold here after publication PMC7862700, “An all-to-all approach to the identification of sequence-specific readers for epigenetic DNA modifications on cytosine”.

Assay in all cases: DAPPL (digital affinity profiling via proximity ligation, sequencing); 10 mM Tris-HCl pH 7.5, 50 mM NaCl, 1 mM DTT, 4% glycerol, room temperature, 30 min; GST-TFs on glutathione beads, 16-mer random dsDNA library, 0.1% formaldehyde crosslink after washing; high values mean tight binding
The target in one experiment is T1, FLI1 (Homo sapiens, UniProt Q01543 1-452).
T1 sequence: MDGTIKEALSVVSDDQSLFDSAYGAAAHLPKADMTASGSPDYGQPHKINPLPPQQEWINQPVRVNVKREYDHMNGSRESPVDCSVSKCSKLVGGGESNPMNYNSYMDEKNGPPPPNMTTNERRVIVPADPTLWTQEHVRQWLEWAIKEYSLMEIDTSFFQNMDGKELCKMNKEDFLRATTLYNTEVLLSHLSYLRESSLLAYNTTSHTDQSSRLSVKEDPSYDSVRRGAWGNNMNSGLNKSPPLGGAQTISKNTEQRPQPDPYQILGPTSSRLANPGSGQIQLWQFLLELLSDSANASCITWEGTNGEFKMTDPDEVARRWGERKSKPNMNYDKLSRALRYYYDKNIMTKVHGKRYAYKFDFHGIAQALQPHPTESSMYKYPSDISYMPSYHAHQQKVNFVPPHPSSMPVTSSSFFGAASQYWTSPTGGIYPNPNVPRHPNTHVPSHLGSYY
Particulars: protein: recombinant; tags: N-terminal GST; dsDNA, one strand shown. A digest of the protocol:
(§1)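 Binding signal is defined as a hexamer's read frequency for one factor over its frequency for the tag-only sample. To obtain reads, GST-fused human transcription factors were expressed in yeast, captured on glutathione beads, barcoded with DNA and pooled with that sample. Pools met 200 nmole of a 16-mer random double-stranded DNA library in Tris/NaCl/DTT/glycerol buffer for 30 min at room temperature before washing, 0.1% formaldehyde crosslinking, proximity ligation (BsaI/T4 ligase, 1 h, 37 °C), PCR and Illumina NextSeq500 sequencing.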

Another experiment has as its target T2, ELK1 (Homo sapiens, UniProt P19419 1-428).
T2 sequence: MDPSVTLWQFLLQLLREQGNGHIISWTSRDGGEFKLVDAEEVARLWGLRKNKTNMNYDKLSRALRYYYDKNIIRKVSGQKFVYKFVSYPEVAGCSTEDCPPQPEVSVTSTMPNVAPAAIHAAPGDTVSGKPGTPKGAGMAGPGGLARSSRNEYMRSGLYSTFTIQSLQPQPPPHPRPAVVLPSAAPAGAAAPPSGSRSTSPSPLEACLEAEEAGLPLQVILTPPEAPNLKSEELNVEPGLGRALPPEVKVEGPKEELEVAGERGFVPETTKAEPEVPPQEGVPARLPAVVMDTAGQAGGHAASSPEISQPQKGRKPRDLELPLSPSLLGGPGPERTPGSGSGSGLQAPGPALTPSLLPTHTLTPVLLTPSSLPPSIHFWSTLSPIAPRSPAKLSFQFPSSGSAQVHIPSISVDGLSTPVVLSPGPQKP
The conditions noted are these: protein: recombinant; tags: N-terminal GST; dsDNA, one strand shown. The method in brief: as §1

The target in a further experiment is T3, GABPA (Homo sapiens, UniProt Q06546 1-454).
T3 sequence: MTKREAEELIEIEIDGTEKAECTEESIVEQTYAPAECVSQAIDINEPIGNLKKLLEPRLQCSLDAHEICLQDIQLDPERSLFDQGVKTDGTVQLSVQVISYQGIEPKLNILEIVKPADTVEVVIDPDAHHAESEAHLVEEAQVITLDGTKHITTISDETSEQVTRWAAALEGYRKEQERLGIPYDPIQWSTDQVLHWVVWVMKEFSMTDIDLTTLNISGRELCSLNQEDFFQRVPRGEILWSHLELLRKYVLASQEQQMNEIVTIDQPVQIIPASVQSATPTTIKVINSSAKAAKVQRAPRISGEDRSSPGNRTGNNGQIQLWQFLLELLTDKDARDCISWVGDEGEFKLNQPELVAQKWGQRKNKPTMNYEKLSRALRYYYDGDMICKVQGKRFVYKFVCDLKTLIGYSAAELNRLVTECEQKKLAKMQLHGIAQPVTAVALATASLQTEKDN
Particulars: protein: recombinant; tags: N-terminal GST; dsDNA, one strand shown. The method in brief: as §1

In a further experiment the target is T4, ERG (Homo sapiens, UniProt P11308 1-479).
T4 sequence: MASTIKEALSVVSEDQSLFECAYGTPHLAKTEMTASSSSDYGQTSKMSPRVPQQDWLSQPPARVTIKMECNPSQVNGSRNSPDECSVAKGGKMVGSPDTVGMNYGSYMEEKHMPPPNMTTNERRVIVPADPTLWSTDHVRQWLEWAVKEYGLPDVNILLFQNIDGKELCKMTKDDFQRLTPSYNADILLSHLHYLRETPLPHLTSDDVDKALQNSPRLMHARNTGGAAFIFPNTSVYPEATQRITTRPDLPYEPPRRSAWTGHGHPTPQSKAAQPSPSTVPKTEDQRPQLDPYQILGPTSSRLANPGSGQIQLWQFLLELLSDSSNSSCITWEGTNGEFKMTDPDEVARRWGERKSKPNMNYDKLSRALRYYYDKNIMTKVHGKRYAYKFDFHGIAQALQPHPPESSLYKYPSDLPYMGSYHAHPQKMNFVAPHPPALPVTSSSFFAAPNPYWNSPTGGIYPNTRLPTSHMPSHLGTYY
Particulars: protein: recombinant; tags: N-terminal GST; dsDNA, one strand shown. The method in brief:
as §1

In another experiment the target is ELF1 (Homo sapiens, UniProt P32519 1-619). The conditions noted are these: protein: recombinant; tags: N-terminal GST; dsDNA, one strand shown. The method in brief: as §1
A further experiment addresses T5, EHF (Homo sapiens, UniProt Q9NZC4 1-300).
T5 sequence: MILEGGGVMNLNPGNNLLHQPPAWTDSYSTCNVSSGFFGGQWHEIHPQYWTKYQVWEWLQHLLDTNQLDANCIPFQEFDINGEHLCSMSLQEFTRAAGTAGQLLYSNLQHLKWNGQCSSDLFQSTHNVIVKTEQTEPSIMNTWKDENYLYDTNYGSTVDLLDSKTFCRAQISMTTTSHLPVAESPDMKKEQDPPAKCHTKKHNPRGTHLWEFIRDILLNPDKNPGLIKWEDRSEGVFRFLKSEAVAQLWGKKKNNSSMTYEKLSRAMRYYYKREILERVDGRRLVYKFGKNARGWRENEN
The conditions noted are these: protein: recombinant; tags: N-terminal GST; dsDNA, one strand shown. The method in brief: as §1

Another experiment deals with SPI1 (Homo sapiens, UniProt P17947 1-270). The conditions noted are these: protein: recombinant; tags: N-terminal GST; dsDNA, one strand shown. A digest of the protocol:
as §1

The target of the next experiment is SPIB (Homo sapiens, UniProt Q01892 1-262). The conditions noted are these: protein: recombinant; tags: N-terminal GST; dsDNA, one strand shown. The method in brief:
as §1

The next experiment deals with T6, ELK3 (Homo sapiens, UniProt P41970 1-407).
T6 sequence: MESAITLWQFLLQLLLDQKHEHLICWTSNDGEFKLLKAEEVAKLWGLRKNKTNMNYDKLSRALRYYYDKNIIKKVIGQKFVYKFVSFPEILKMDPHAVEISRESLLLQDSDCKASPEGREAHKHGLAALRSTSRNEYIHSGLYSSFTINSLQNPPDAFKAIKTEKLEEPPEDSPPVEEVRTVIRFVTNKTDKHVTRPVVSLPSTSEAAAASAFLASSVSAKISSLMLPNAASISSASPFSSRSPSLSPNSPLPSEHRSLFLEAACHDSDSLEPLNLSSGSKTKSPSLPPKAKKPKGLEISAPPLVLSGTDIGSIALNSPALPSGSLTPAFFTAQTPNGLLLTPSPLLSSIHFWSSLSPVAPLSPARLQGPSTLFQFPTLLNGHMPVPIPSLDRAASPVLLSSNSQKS
The conditions noted are these: protein: recombinant; tags: N-terminal GST; dsDNA, one strand shown. The method in brief: as §1

The next experiment deals with T7, FEV (Homo sapiens, UniProt Q99581 1-238).
T7 sequence: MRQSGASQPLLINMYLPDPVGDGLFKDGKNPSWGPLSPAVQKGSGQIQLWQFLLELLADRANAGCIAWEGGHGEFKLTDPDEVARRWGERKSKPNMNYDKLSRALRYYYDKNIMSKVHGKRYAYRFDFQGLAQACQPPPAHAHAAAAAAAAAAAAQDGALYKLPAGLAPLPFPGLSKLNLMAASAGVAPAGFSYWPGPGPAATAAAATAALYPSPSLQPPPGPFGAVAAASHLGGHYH
Particulars: protein: recombinant; tags: N-terminal GST; dsDNA, one strand shown. The method in brief: as §1

Another experiment addresses ETV5 (Homo sapiens, UniProt P41161 1-510). The conditions noted are these: protein: recombinant; tags: N-terminal GST; dsDNA, one strand shown. A digest of the protocol:
as §1

For a further experiment, the target named is HSF1 (Homo sapiens, UniProt Q00613 1-529). Particulars: protein: recombinant; tags: N-terminal GST; chain copies: 3; dsDNA, one strand shown. The method in brief:
as §1

A further experiment concerns the target ELF4 (Homo sapiens, UniProt Q99607 1-663). The conditions noted are these: protein: recombinant; tags: N-terminal GST; dsDNA, one strand shown. A digest of the protocol: as §1
The target in the next experiment is T8, ELK4 (Homo sapiens, UniProt P28324-2 1-405).
T8 sequence: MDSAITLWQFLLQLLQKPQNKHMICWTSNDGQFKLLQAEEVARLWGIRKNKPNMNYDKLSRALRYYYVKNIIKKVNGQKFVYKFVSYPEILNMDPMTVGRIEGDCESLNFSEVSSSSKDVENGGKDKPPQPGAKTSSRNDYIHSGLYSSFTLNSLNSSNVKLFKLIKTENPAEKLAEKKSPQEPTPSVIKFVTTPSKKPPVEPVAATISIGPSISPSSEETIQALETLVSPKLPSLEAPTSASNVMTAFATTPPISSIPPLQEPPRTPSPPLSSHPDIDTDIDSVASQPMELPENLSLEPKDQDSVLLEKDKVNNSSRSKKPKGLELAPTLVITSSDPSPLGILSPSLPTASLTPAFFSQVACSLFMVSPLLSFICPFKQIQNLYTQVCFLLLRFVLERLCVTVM
Particulars: protein: recombinant; tags: N-terminal GST; dsDNA, one strand shown. A digest of the protocol:
as §1

The target in the next experiment is T9, ETV2 (Homo sapiens, UniProt O00321 1-342).
T9 sequence: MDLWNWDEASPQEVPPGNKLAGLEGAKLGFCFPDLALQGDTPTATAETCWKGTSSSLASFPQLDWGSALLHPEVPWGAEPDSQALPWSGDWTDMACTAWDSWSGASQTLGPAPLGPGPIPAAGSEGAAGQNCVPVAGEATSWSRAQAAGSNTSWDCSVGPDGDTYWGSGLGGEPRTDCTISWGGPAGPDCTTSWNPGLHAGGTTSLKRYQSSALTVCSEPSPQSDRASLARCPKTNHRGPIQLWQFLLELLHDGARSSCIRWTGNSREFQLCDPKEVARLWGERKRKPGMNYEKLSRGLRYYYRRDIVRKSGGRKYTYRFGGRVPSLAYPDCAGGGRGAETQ
The conditions noted are these: protein: recombinant; tags: N-terminal GST; dsDNA, one strand shown. A digest of the protocol: as §1

A further experiment concerns the target T10, ELF3 (Homo sapiens, UniProt P78545 1-371).
T10 sequence: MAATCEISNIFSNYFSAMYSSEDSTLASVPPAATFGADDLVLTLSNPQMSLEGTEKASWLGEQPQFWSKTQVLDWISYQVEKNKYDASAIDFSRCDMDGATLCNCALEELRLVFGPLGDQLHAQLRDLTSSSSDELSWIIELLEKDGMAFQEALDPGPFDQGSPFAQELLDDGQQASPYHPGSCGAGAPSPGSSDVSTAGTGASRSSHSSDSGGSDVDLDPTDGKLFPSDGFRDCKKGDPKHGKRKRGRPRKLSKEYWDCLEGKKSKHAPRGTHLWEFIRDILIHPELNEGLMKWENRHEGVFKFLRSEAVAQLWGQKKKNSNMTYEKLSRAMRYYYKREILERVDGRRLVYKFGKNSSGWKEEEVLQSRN
Particulars: protein: recombinant; tags: N-terminal GST; dsDNA, one strand shown. The method in brief:
as §1

The target in a further experiment is CRX (Homo sapiens, UniProt O43186 1-299). The conditions noted are these: protein: recombinant; tags: N-terminal GST; dsDNA, one strand shown. The method in brief: as §1
A further experiment has as its target ETV1 (Homo sapiens, UniProt P50549 1-477). The conditions noted are these: protein: recombinant; tags: N-terminal GST; dsDNA, one strand shown. The method in brief: as §1

ELF4, sequence (Q99607 whole entry): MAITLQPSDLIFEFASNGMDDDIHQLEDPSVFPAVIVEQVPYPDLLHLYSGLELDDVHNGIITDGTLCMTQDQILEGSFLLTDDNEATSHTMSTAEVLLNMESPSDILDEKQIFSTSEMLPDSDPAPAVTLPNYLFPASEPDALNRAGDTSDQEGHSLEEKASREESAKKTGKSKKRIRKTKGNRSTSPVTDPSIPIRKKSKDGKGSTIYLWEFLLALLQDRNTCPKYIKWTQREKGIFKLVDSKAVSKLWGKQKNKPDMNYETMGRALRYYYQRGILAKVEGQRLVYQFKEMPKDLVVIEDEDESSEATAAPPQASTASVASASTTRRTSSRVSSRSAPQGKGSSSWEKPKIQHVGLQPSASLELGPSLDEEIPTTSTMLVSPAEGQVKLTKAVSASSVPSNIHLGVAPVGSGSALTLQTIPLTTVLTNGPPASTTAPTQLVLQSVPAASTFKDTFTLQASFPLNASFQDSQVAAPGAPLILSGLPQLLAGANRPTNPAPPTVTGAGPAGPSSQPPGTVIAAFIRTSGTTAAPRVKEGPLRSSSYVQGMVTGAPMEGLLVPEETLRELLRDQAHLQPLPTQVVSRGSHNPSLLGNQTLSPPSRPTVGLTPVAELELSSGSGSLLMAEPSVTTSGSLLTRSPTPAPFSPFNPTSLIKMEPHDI
ELF1, sequence (P32519 whole entry): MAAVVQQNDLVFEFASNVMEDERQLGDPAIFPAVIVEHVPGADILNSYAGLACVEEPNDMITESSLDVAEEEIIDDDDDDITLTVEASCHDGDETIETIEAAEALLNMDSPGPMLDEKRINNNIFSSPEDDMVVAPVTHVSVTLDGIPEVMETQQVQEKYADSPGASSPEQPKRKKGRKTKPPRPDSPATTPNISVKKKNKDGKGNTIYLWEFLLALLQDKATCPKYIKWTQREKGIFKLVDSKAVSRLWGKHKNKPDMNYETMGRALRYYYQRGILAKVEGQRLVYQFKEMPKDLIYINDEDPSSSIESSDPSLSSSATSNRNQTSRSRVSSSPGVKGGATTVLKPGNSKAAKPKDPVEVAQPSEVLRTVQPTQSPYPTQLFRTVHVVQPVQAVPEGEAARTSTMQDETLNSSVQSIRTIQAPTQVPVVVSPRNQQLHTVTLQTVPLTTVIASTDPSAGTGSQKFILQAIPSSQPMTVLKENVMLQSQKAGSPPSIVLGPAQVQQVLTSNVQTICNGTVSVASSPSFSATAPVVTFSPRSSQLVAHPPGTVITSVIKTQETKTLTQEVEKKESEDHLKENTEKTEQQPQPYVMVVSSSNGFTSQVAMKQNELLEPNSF
HSF1, sequence (Q00613 whole entry): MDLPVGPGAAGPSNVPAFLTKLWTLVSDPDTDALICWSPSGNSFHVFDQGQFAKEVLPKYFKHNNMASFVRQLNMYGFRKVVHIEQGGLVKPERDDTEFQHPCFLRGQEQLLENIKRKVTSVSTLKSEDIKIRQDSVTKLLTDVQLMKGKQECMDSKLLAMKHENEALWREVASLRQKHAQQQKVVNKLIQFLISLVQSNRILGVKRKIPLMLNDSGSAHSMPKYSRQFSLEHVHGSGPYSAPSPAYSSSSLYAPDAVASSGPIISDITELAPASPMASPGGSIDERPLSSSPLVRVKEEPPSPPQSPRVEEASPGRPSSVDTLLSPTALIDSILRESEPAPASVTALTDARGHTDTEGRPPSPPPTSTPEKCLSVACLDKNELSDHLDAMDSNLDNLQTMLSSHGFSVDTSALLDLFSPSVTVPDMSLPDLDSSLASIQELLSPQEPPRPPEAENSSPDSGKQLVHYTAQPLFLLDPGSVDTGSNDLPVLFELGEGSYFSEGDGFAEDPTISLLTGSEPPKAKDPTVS
ETV5, sequence (P41161 whole entry): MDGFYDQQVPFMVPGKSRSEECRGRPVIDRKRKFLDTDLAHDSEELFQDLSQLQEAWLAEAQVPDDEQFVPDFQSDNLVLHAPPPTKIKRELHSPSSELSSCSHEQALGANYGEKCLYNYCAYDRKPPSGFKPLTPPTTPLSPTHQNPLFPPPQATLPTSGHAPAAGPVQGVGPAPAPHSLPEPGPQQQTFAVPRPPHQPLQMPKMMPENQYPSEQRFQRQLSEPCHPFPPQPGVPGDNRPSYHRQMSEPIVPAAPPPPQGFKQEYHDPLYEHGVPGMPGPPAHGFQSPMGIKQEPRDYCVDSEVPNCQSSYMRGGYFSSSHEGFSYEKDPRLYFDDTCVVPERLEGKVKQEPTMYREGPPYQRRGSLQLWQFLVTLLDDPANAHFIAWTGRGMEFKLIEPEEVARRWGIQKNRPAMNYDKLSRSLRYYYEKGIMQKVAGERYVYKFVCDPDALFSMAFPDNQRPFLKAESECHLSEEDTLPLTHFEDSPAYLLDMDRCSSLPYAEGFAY
SPIB, sequence (Q01892 whole entry): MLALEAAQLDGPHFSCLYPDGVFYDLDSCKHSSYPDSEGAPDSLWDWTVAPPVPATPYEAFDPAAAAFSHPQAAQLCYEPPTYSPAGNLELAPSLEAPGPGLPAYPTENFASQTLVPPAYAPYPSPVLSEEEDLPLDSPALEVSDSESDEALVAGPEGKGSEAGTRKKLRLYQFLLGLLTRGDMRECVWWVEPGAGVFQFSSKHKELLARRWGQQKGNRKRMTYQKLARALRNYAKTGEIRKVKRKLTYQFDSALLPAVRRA
ETV1, sequence (P50549 whole entry): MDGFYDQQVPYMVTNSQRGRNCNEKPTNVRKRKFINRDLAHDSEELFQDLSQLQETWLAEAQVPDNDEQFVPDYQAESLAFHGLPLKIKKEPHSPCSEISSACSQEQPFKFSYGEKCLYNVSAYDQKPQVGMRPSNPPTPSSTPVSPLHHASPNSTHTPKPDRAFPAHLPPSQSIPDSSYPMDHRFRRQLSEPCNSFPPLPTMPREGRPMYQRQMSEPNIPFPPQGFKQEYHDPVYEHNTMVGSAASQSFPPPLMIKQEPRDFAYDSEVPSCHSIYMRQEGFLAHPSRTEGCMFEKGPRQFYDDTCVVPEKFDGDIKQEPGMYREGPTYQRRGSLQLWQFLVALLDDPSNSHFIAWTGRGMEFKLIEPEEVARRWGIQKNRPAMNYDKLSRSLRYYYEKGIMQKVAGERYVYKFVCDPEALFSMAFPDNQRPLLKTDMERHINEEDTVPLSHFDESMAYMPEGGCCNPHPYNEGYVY
CRX, sequence (O43186 whole entry): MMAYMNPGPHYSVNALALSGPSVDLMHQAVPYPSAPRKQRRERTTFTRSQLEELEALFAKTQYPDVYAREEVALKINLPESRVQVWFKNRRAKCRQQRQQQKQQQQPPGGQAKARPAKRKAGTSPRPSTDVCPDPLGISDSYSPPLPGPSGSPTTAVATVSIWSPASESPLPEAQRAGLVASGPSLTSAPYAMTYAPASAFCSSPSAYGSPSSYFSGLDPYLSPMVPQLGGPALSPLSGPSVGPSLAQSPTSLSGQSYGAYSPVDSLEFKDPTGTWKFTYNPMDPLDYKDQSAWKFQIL

Turning to TAACCA, the binding signal in the experiment with FLI1 is 1.12 fold enrichment (6-mer frequency, TF over GST control); with ELK1 it was 1.12 fold enrichment (6-mer frequency, TF over GST control); with GABPA, 1.08 fold enrichment (6-mer frequency, TF over GST control); with ERG, 1.12 fold enrichment (6-mer frequency, TF over GST control); in the experiment with ELF1 it was 1.11 fold enrichment (6-mer frequency, TF over GST control); with EHF, 1.15 fold enrichment (6-mer frequency, TF over GST control). The binding signal is 1.06 fold enrichment (6-mer frequency, TF over GST control) with SPI1; 1.11 fold enrichment (6-mer frequency, TF over GST control) in the experiment with SPIB; 1.16 fold enrichment (6-mer frequency, TF over GST control) with ELK3; 1 fold enrichment (6-mer frequency, TF over GST control) with FEV; 1.06 fold enrichment (6-mer frequency, TF over GST control) with ETV5; 1.16 fold enrichment (6-mer frequency, TF over GST control) with HSF1. The binding signal in the experiment with ELF4 was 1.16 fold enrichment (6-mer frequency, TF over GST control); with ELK4, 1.04 fold enrichment (6-mer frequency, TF over GST control); with ETV2 it was 1.12 fold enrichment (6-mer frequency, TF over GST control); with ELF3 it was 1.1 fold enrichment (6-mer frequency, TF over GST control); in the experiment with CRX, 1.31 fold enrichment (6-mer frequency, TF over GST control); with ETV1, 1.02 fold enrichment (6-mer frequency, TF over GST control).
